According to PubChem BioAssay AID1159580 (chemical genetic matrix, 2015):
About 2,000 (36%) of roughly 5,500 compounds were called active. About 18% were inconclusive and are not listed. No stated cut-off is given here; in the data, active means normalized growth mostly below about 0.91 (no sharp cut-off); inconclusive means no clear call, values can overlap the other calls; inactive means mostly above about 0.92. The list shows a part of the results.

Test: chemical genetic growth profiling, strain panel (AID 1159580);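 further: tested at 20 µM; growth read once vehicle control cultures reached saturation at 30 °C; 1 = growth at the plate median or of vehicle wells; lower values mean less growth of the strain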
Settings: S. cerevisiae deletion strains, growth OD
[1] = locus YAL013W, strain DEP1, active compounds read low
[2] = locus YAL040C, strain CLN3, active compounds read low
[3] = locus YCL061C, strain MRC1 (second series), active compounds read low
[4] = locus YDR150W, strain NUM1, active compounds read low
[5] = locus YDR363W, strain ESC2, active compounds read low
[6] = locus YER002W, strain NOP16, active compounds read low
[7] = locus YNL175C, strain NOP13, active compounds read low
[8] = locus YNL197C, strain WHI3, active compounds read low
[9] = locus YNL224C, strain SQS1, active compounds read low
[10] = locus YNL322C, strain KRE1, active compounds read low
[11] = locus YOR083W, strain WHI5 (second series), active compounds read low

Measured: normalized growth

CC(N)=NCCCC[C@@H](N)C(=O)O
inactive: [1] 1.01 | [2] 0.998 | [3] 1.01 | [4] 1 | [5] 1.01 | [6] 0.994 | locus YJR075W, strain HOC1, active compounds read low 1 | locus YMR263W, strain SAP30, active compounds read low 1.01 | locus YNL128W, strain TEP1, active compounds read low 1.02 | [7] 1 | [8] 1.01 | [9] 1.01 | [10] 1.02 | [11] 1.01 | locus YPL055C, strain LGE1, active compounds read low 1

COC(=O)[C@@H](N)CCCN=C(N)N[N+](=O)[O-]
inactive: [1] 0.999 | [2] 1 | [3] 1 | [4] 1.01 | [5] 1.01 | [6] 0.991 | locus YGR078C, strain PAC10, active compounds read low 1.01 | locus YMR307W, strain GAS1, active compounds read low 0.986 | [7] 1 | [8] 0.994 | [9] 1 | [10] 1.02 | [11] 1
